Assay in all cases: Confirmatory Screen for Target Class Profiling of Small Molecule Inhibitors of Methyltransferases (AID 1745852); on activity change, negative = inhibition: on the % scale 0 is the no-effect control and ±100 the full control effect
In assay [1] the target is Catechol O-methyltransferase (Homo sapiens) (UniProt P21964). The following applies: MTase-Glo luminescence, SAH detection, recombinant enzyme; measured here: COMT max response; stronger effect = lower value.
Assay [2] deals with Guanidinoacetate N-methyltransferase (Homo sapiens) (UniProt Q14353). To be noted: MTase-Glo luminescence, SAH detection, recombinant enzyme; activity change, negative = inhibition: at 57.3 µM (top of the series) unless noted; series mostly up to 57.3 µM.
The target of assay [3] is Nicotinamide N-methyltransferase (Homo sapiens) (UniProt P40261). To be noted: MTase-Glo luminescence, SAH detection, recombinant enzyme; measured here: NNMT max response; stronger effect = lower value.
For assay [4], the target named is Phenylethanolamine N-methyltransferase (Homo sapiens) (UniProt P11086). The following applies: MTase-Glo luminescence, SAH detection, recombinant enzyme; measured here: PNMT max response; stronger effect = lower value.

Calls of active or inactive are those of the source. The call rests on the fitted dose curve.
Potency means the concentration at half of the fitted maximal effect.

Nicotinamide N-methyltransferase (Homo sapiens), sequence (P40261 whole entry, looked up): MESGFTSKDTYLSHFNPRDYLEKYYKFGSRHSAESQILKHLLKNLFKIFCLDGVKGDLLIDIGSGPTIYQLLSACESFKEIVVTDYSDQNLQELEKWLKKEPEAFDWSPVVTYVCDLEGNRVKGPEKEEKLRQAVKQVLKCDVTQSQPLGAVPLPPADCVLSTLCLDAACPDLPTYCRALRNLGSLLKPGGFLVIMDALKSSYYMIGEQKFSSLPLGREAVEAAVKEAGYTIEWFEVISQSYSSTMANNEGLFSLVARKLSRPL
Phenylethanolamine N-methyltransferase (Homo sapiens), sequence (P11086 whole entry, looked up): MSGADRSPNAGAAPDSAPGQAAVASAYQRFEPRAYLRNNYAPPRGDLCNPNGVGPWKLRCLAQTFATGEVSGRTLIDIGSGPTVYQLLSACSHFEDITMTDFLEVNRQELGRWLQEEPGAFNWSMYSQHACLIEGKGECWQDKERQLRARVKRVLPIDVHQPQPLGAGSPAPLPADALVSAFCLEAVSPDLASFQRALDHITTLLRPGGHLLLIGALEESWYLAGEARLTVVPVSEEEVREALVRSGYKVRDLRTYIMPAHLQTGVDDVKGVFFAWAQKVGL
Catechol O-methyltransferase (Homo sapiens), sequence (P21964 whole entry, looked up): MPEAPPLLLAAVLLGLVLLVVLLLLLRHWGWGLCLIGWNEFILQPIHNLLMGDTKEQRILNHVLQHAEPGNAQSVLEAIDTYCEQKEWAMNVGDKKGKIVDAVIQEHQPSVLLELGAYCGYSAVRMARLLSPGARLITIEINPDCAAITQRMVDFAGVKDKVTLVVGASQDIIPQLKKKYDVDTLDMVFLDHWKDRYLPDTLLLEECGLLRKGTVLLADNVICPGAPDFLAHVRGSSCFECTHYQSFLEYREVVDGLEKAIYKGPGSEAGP

For `CCCNc1cc(N2CCC(CCC(=O)NCCN3CCCCCC3)CC2)ncn1`, the activity was 7.42% in assay [1], -8.06% in assay [3] and 0.426% in assay [4]. The activity change, negative = inhibition in assay [2] came to 8.04%.

For `Cc1cc(C)c(CNC(=O)c2cc(-c3cnn(C)c3C)cc3c2OCCN3C)c(=O)[nH]1`, the results for the activity in assay [1], in assay [3] and in assay [4] were -62.4%, -51.4% and -75.2%, respectively. For the same compound, the Potency in assay [2] was 39.3 µM (active).

In the case of `CCN(CC)c1cc(CCC(=O)N2CCN(c3cccc(OC)c3)CC2)ccn1`, the values for the activity in assay [1], in assay [3] and in assay [4] were -2.67%, 1.73% and -3.99%, respectively. For the same compound, the activity change, negative = inhibition in assay [2] was 5.52%.

As for `c1ccc(CCN2CCNc3cc(NCc4cccnc4)ncc3C2)cc1`, the activity in assay [1] was 2.5%; in assay [3], -5.35%; in assay [4], -6.38%. In addition, the activity change, negative = inhibition in assay [2] worked out at 1.95% [at 85.7 µM].

Regarding `O=C(CCc1nnc2n(CCc3ccccc3)c(=O)c3ccccc3n12)N1CCN(C2CCCCC2)CC1`, the figures for the activity in assay [1], in assay [3] and in assay [4] were 0%, -47.4% and 0.426%, respectively. Further, the activity change, negative = inhibition in assay [2] was determined as 0%.

For the compound `CCOc1cc(CNc2ccc(C(=O)O)cc2)ccc1OCc1ccccc1`, the activity in assay [1] was -41.3%; in assay [3], -22.2%; in assay [4] it was -2.65%. Moreover, the activity change, negative = inhibition in assay [2] was 0.912%.

Consider `O=C(Cn1c(=O)oc2cc(S(=O)(=O)N3CCCC3)ccc21)Nc1cccc(Cl)c1`, for which the activity was -1.16% in assay [1], 4.81% in assay [3] and -49.8% in assay [4]. Moreover, the activity change, negative = inhibition in assay [2] worked out at 0%.

With `CCCCCNC(=O)c1sc(=S)n2c1[nH]c(=O)c1ccc(C(=O)OC)cc12`, the activity in assay [1] was -39.2%; in assay [3], -59.4%; in assay [4], -27%. In addition, in assay [2], the Potency was 30.4 µM (active).

Turning to `CC(C)Cn1c(=O)c2ccccc2n2c(CCC(=O)N3CCN(c4ccccc4F)CC3)nnc12`, the activity was 2.07% in assay [1], -58.2% in assay [3] and -8.56% in assay [4]. The activity change, negative = inhibition in assay [2] stood at 0%.

On to `Cc1ccc(N(C)S(=O)(=O)c2ccc3c(c2)n(C)c(=O)n3C)cc1`, for which the activity in assay [1] was -6.35%; in assay [3], -47%; in assay [4], -7.47%. Further, the Potency in assay [2] was 0.192 µM (active).

On to `Cn1cc(CN2CCCC(COc3ccccc3C(=O)N3CCCCC3)C2)c2ccccc21` (stereo not given), for which the activity in assay [1] is 6.44%; in assay [3], 4.53%; in assay [4], 3.6%. In addition, the activity change, negative = inhibition in assay [2] came to 7.22%.

For `CCCC1c2cccn2CCN1C(=O)Nc1ccccc1Cl` (stereo not given), the activity in assay [1] is 2%; in assay [3], -4.51%; in assay [4], 1.09%. Further, the Potency result in assay [2] is “inactive”.

For `CCCCN(C)C(=O)c1c(C)sc2ccn(CCC)c(=O)c12`, the activity in assay [1] is -45.9%; in assay [3], -28.7%; in assay [4] it was -13.5%. For the same compound, the Potency in assay [2] was 12.1 µM (active).

Regarding `c1ccc(-c2[nH]nc3ncc(-c4cn[nH]c4)nc23)cc1`, the activity is -73.4% in assay [1], -59.9% in assay [3] and -83.4% in assay [4]. Besides, the Potency in assay [2] is 31.2 µM (active).

Consider `CC(C)Cn1c(=O)c2ccccc2n2c(CCC(=O)N3CCN(c4cccc(Cl)c4)CC3)nnc12`, for which the activity is -1.89% in assay [1], -35.8% in assay [3] and -10.3% in assay [4]. In addition, the activity change, negative = inhibition in assay [2] came to 1.7%.

As to `Cc1ccc2c(c1)c(-n1cccc1)c1n2CC(C)(C(=O)NC2CCCCC2)N(Cc2ccccn2)C1=O` (stereo not given), the activity in assay [1] was 4.89%; in assay [3], -16.5%; in assay [4], 0%. For the same compound, the activity change, negative = inhibition in assay [2] turned out to be 0.484%.

Consider `CC1(C(=O)NC2CCCCC2)Cn2c(c(-n3cccc3)c3ccccc32)C(=O)N1Cc1ccccn1` (stereo not given), for which the activity was 0% in assay [1], -45.4% in assay [3] and 2.72% in assay [4]. The activity change, negative = inhibition in assay [2] came to 0%.

For `COCc1cc(NCCCNc2cccnc2)ncn1`, the activity in assay [1] is -19.2%; in assay [3], -14.1%; in assay [4], -21%. In addition, the activity change, negative = inhibition in assay [2] was -12.2%.

`CCCn1c(C)cnc1CC1CCN(C(=O)NCc2ccc(OC)cc2)C1` (stereo not given): the activity in assay [1] was -4.22%; in assay [3], -3.34%; in assay [4], -1.44%. The activity change, negative = inhibition in assay [2] was found to be 6.2%.

For `CCCC1c2cccn2CCN1C(=O)Nc1ccc(OC)cc1` (stereo not given), the values for the activity in assay [1], in assay [3] and in assay [4] were -6.82%, -13.3% and -7.43%, respectively. Also, the activity change, negative = inhibition in assay [2] was -3.73%.

In the case of `COc1ccc(N2C(=O)c3ccc(-c4ccco4)n3CC2(C)C(=O)NCc2ccccc2)cc1OC` (stereo not given), the activity was -7.65% in assay [1], -17.5% in assay [3] and -3.81% in assay [4]. In addition, the activity change, negative = inhibition in assay [2] was -2.41%.

Consider `COc1cc2c(cc1O)NC(=O)CC2c1cn[nH]c1-c1cc(C)ccc1C` (stereo not given), for which the activity is -13.7% in assay [1], -6.25% in assay [3] and -21.7% in assay [4]. For the same compound, the activity change, negative = inhibition in assay [2] amounted to 2.11%.

`CCN(CC)CCNC(=O)CCc1nnc2n(Cc3ccc(Cl)cc3)c(=O)c3ccccc3n12`: the results for the activity in assay [1], in assay [3] and in assay [4] were 2.48%, -12.4% and 0%, respectively. For the same compound, in assay [2], the activity change, negative = inhibition was determined as 0%.

Regarding `CCc1cccc(NC(=O)Cn2c(=O)oc3cc(S(=O)(=O)N4CC(C)CC(C)C4)ccc32)c1` (stereo not given), the activity is 3.4% in assay [1], -6.52% in assay [3] and -59.2% in assay [4]. For the same compound, the activity change, negative = inhibition in assay [2] was found to be 0%.

Take `CCN1CCN(c2nc3c(S(=O)(=O)c4ccc(C)cc4)nnn3c3ccccc23)CC1`: the activity in assay [1] was -6.68%; in assay [3] it was -16.7%; in assay [4], -10.8%. In addition, the activity change, negative = inhibition in assay [2] was -2.1%.

`O=C(NCCc1ccccc1)N1CCn2cccc2C1Cc1ccccc1` (stereo not given): the activity in assay [1] is 0.987%; in assay [3], -8.34%; in assay [4], -0.866%. In assay [2], the Potency entry was “inactive”.

Consider `CC1=C[C@@H](CN(CC2CC2)CC2CC2)[C@H](C(C)C)C[C@H]1Cc1nc2ccncc2[nH]1`, for which the activity is 3.81% in assay [1], -1.17% in assay [3] and 3.65% in assay [4]. Moreover, the activity change, negative = inhibition in assay [2] turned out to be 4.35% [at 85.7 µM].

With `Cc1noc(C)c1-c1cc2c(cc(C)n2CCN(C)C)c(Nc2ccncn2)n1`, the activity in assay [1] was -14.2%; in assay [3] it was -15.3%; in assay [4] it was -28.6%. Moreover, the activity change, negative = inhibition in assay [2] was -6.67% [at 85.7 µM].

Turning to `COCCCN1C(=O)c2cc3c(OC)ccc(OC)c3n2CC1(C)C(=O)NC1CCCCC1` (stereo not given), the activity in assay [1] was -9.18%; in assay [3], -20.2%; in assay [4], -10%. Besides, the activity change, negative = inhibition in assay [2] is -5.66%.

`Cc1cc2c(cc3n2CC(C)(C(=O)NC2CCCCCCC2)N(Cc2ccco2)C3=O)o1` (stereo not given): the activity in assay [1] is -1.76%; in assay [3], -37.5%; in assay [4] it was -6.55%. For the same compound, the activity change, negative = inhibition in assay [2] is 0%.
